The record followed here is PubChem BioAssay (NCI).

What all share (test): NCI-60 one-dose screen, 48 h (100 = growth as untreated, 0 = no growth, -100 = all killed)
One assay relates to HCT-15 colon. Conditions: 10 µM unless noted.
Another assay has as its system HT29 colon. The note with it: 10 µM unless noted.
The next assay relates to SNB-75 CNS. The note with it: 10 µM unless noted.
Another assay deals with SNB-19 CNS. Conditions: 10 µM unless noted.
The next assay relates to U251 CNS. The note with it: 10 µM unless noted.
The next assay concerns PC-3 prostate. The note with it: 10 µM unless noted.
The next assay concerns SK-MEL-5 melanoma. Conditions: 10 µM unless noted.
Another assay relates to UACC-62 melanoma. The note with it: 10 µM unless noted.
The subject of another assay is LOX IMVI melanoma. The note with it: 10 µM unless noted.
A further assay concerns SK-MEL-28 melanoma. Conditions: 10 µM unless noted.
For the next assay, the system named is SK-MEL-2 melanoma. The note with it: 10 µM.
In a further assay the test system is EKVX NSCLC. Conditions: 10 µM unless noted.
The subject of another assay is SN12C renal. Conditions: 10 µM unless noted.
For the next assay, the system named is UO-31 renal. Conditions: 10 µM unless noted.
The subject of the next assay is TK-10 renal. Conditions: 10 µM unless noted.
The test system of a further assay is ACHN renal. Conditions: 10 µM unless noted.
A further assay relates to A498 renal. The note with it: 10 µM unless noted.
The test system of the next assay is CCRF-CEM leukemia. The note with it: 10 µM unless noted.
A further assay relates to MOLT-4 leukemia. The note with it: 10 µM unless noted.
A further assay relates to CAKI-1 renal. Conditions: 10 µM unless noted.

The panel holds about 83,000 compounds, 20% with a hit somewhere; the sample as a whole holds those more often.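 Treatment: one concentration, 48 hours, 96-well format. Scoring: percent growth, with anything below 10 considered active.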 Values without a mark were called inactive. The source made the active and inactive calls.

Turning to `Cc1cc2c3c(cccc3c1)C(=O)c1ccccc1-2`, the growth was 93.5% in the assay on HCT-15 colon; 94.9% with HT29 colon; 111% in the assay with SNB-75 CNS; 97.8% in the assay on SNB-19 CNS; 98.8% in the assay with U251 CNS; 93.6% with PC-3 prostate. In addition, the growth in the assay with SK-MEL-5 melanoma is 95.2%; with UACC-62 melanoma it was 85.1%; in the assay with LOX IMVI melanoma it was 86.8%; with SK-MEL-28 melanoma, 105%; in the assay with SK-MEL-2 melanoma, 105%; in the assay with EKVX NSCLC, 78.1%. Further, the growth is 97% in the assay with SN12C renal; 60.5% with UO-31 renal; 106% in the assay on TK-10 renal; 97.6% with ACHN renal; 93.2% in the assay with A498 renal; 118% in the assay on CCRF-CEM leukemia.
Consider `COc1cc(-c2nc(C(=O)Nc3ccc(C)cc3)nn2-c2ccc(F)c(F)c2)cc(OC)c1OC`, for which the growth with HCT-15 colon was 94.7%; in the assay on HT29 colon it was 75.5%; in the assay with SNB-75 CNS it was 84.9%; in the assay with SNB-19 CNS, 104%; in the assay with U251 CNS, 100%; with PC-3 prostate, 96.7%. Besides, the growth in the assay on SK-MEL-5 melanoma was 95.8%; with UACC-62 melanoma, 105%; in the assay on LOX IMVI melanoma, 99%; in the assay with SK-MEL-28 melanoma it was 108%; with SK-MEL-2 melanoma it was 89.5%; with EKVX NSCLC, 99.9%. Besides, the growth in the assay with SN12C renal was 97.5%; in the assay on UO-31 renal, 72.9%; with TK-10 renal, 98.8%; in the assay on ACHN renal it was 105%; in the assay on A498 renal it was 112%; with CCRF-CEM leukemia it was 102%. In addition, in the assay with MOLT-4 leukemia, the growth is 94.9%.
For `O=C(c1ccccc1)C(c1ccccc1)N1CCOCC1` (stereo unspecified), the growth in the assay on HCT-15 colon was 104%; in the assay with HT29 colon, 99.1%; with SNB-75 CNS, 100%; in the assay with SNB-19 CNS, 100%; in the assay with U251 CNS, 95.1%; in the assay on PC-3 prostate, 92.7%. Moreover, the growth in the assay with SK-MEL-5 melanoma was 102%; with UACC-62 melanoma it was 105%; in the assay with LOX IMVI melanoma, 98.2%; in the assay on SK-MEL-28 melanoma it was 105%; in the assay with SK-MEL-2 melanoma it was 91.1%; with EKVX NSCLC, 99%. Also, the growth in the assay with SN12C renal was 101%; in the assay with UO-31 renal, 86.9%; in the assay with TK-10 renal, 90%; in the assay on ACHN renal, 106%; with A498 renal, 111%; in the assay on CCRF-CEM leukemia, 91.2%. Besides, the growth with MOLT-4 leukemia was 94.3%.
On to `O=C(Nc1ccc(N=Nc2ccccc2)cc1)c1cccc2ccccc12`, for which the growth with HCT-15 colon was 21.8%; in the assay with HT29 colon it was 35.4%; with SNB-75 CNS it was 39.3%; in the assay with SNB-19 CNS, 67.3%; in the assay on U251 CNS it was 63.6%; in the assay with PC-3 prostate, 54.8%. The growth with SK-MEL-5 melanoma is 59%; in the assay with UACC-62 melanoma, 34.6%; with LOX IMVI melanoma, 64.4%; with SK-MEL-28 melanoma it was 67.5%; in the assay on SK-MEL-2 melanoma, 56.4%; with EKVX NSCLC it was 71.5%. The growth in the assay on SN12C renal was 78.8%; with UO-31 renal, 68.3%; with TK-10 renal, 76.2%; in the assay with ACHN renal, 77.5%; in the assay with CAKI-1 renal, 70.8%; with CCRF-CEM leukemia it was 49.8%. The growth in the assay on MOLT-4 leukemia was 37.2%.
On to `O=C(Cc1ccccc1)Nc1nnc(NC2CCN(c3nnc(NC(=O)Cc4ccccc4)s3)CC2)s1`, for which the growth in the assay with HCT-15 colon is 99.4%; in the assay on HT29 colon, 94.4%; in the assay on SNB-75 CNS, 106%; with SNB-19 CNS it was 107%; with U251 CNS, 90.8%; in the assay on PC-3 prostate, 87.1%. The growth in the assay with SK-MEL-5 melanoma is 98.7%; in the assay with UACC-62 melanoma it was 89%; in the assay with LOX IMVI melanoma it was 69.2%; in the assay on SK-MEL-28 melanoma, 107%; with SK-MEL-2 melanoma it was 122%; in the assay on EKVX NSCLC it was 90.2%. The growth was 86% in the assay with SN12C renal; 74.4% in the assay with UO-31 renal; 110% with TK-10 renal; 103% in the assay with ACHN renal; 43.8% in the assay on A498 renal; 72.4% with CCRF-CEM leukemia. The growth with MOLT-4 leukemia was 91.3%.
As to `COC(=O)C1CCc2sc3ncnc(Nc4cn[nH]c4C(=O)Nc4ccc(CN5CCN(C)CC5)cc4)c3c21` (stereo unspecified), the growth is 7.28% (active) in the assay with HCT-15 colon; -0.301% (active) in the assay on HT29 colon; -22.4% (active) in the assay with SNB-75 CNS; 21.6% with SNB-19 CNS; -24.2% (active) with U251 CNS; 9.88% (active) in the assay with PC-3 prostate. Further, the growth is -59.3% (active) in the assay on SK-MEL-5 melanoma; 58.8% with UACC-62 melanoma; 0.377% (active) in the assay with LOX IMVI melanoma; 23.5% in the assay with SK-MEL-28 melanoma; -20.4% (active) in the assay with SK-MEL-2 melanoma; 8.24% (active) with EKVX NSCLC. The growth is 12.7% in the assay on SN12C renal; -15.3% (active) with UO-31 renal; 5.51% (active) in the assay with TK-10 renal; 4.58% (active) in the assay with ACHN renal; -25.6% (active) with A498 renal; 1.79% (active) in the assay on CCRF-CEM leukemia. Also, the growth with MOLT-4 leukemia was -6.03% (active).
Regarding `Cc1cc2c(-c3nc4ccccn4c3Nc3cccc4ccccc34)c(O)c(O)cc2c(O)c1-c1c(C)cc2c(-c3nc4ccccn4c3Nc3cccc4ccccc34)c(O)c(O)cc2c1O`, the growth in the assay with HCT-15 colon was 41.4%; with HT29 colon, 27.5%; with SNB-75 CNS, 30%; with SNB-19 CNS, 15.6%; with U251 CNS, 12.9%; with PC-3 prostate, 16%. In addition, the growth with SK-MEL-5 melanoma is 1.82% (active); in the assay on UACC-62 melanoma, 1.11% (active); in the assay with LOX IMVI melanoma, 9.84% (active); in the assay on SK-MEL-28 melanoma it was 34.5%; with SK-MEL-2 melanoma it was 38.3%; in the assay with EKVX NSCLC, 51.4%. In addition, the growth is 16.7% in the assay on SN12C renal; 44% in the assay with UO-31 renal; 50.9% in the assay with TK-10 renal; 49.2% with ACHN renal; 29.6% with A498 renal; 27.3% with CCRF-CEM leukemia. Moreover, the growth with MOLT-4 leukemia was 31.2%.
As for `COC(=O)CCCNc1c(-c2c(O)c(O)cc3c(O)c(-c4c(C)cc5c(-c6nc7ccccn7c6NCCCC(=O)OC)c(O)c(O)cc5c4O)c(C)cc23)nc2ccccn12`, the growth in the assay with HCT-15 colon is 76.9%; in the assay on HT29 colon, 48.8%; in the assay on SNB-75 CNS, 19.9%; with SNB-19 CNS it was 21.4%; in the assay on U251 CNS, 14%; in the assay with PC-3 prostate, 52.7%. For the same compound, the growth in the assay with SK-MEL-5 melanoma was 76.2%; in the assay with UACC-62 melanoma, 41.4%; in the assay on LOX IMVI melanoma it was 18%; in the assay on SK-MEL-28 melanoma, 39.7%; in the assay with SK-MEL-2 melanoma it was 60.1%; with EKVX NSCLC, 61.8%. For the same compound, the growth is 21.7% in the assay with SN12C renal; 57.8% in the assay with UO-31 renal; 64.4% in the assay on TK-10 renal; 78.7% in the assay on ACHN renal; 32.1% with A498 renal; 27.4% with CCRF-CEM leukemia. Further, the growth in the assay with MOLT-4 leukemia was 15.7%.
